# Laboratory results reported in PubChem BioAssay (EPA / NIEHS).
# A structure can be active in one record and inactive in another. Calls of active or inactive are those of the source. How the source made its calls: active means hit-call score of the fitted dose curve at least 0.9, where 1 is the maximum; inactive means score below 0.9.
# Target: Transcription factor E2F1 (Homo sapiens) (UniProt Q01094)
# Assay: ATG_E2F_CIS: Attagene CIS-FACTORIAL HepG2 Assay for human E2F Transcription Factor 1 (AID 2282935)
# Conditions: HepG2 Attagene cis-reporter, E2F reporter RNA transcripts; actives raise or lower the signal
# Procedure, shortened: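 Multiplexed cis-reporter assay: HepG2, transient transfection, 24 h dosing, mRNA quantitation by labeled RT-PCR and CE.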
# Transcription factor E2F1 (Homo sapiens), sequence (Q01094 whole entry, looked up): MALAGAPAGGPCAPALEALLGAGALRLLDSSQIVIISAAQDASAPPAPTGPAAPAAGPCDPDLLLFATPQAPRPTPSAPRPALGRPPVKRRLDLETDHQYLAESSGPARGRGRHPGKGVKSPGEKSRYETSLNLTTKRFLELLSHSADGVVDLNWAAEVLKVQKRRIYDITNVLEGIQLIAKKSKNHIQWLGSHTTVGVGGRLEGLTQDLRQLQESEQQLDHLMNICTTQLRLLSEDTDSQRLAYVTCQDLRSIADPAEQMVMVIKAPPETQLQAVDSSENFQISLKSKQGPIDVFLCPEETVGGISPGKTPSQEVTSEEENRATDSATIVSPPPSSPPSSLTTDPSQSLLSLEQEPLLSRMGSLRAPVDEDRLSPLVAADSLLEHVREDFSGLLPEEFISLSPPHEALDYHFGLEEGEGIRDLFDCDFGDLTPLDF
SMILES,outcome,AC50
C[C@]12CC[C@@H](O)C[C@@H]1CC[C@@H]1[C@@H]2CC[C@]2(C)C(=O)CC[C@@H]12,inactive,–
CNC(=O)CSP(=O)(OC)OC,inactive,–
O=c1nc(O)n(Cl)c(=O)n1Cl,inactive,–
CC(C)[C@H](C(=O)OC(C#N)c1cccc(Oc2ccccc2)c1)c1ccc(OC(F)F)cc1 (stereo partly drawn),inactive,–
BrCCCCBr,inactive,–
COC(F)(C(F)(F)C(F)(F)F)C(F)(C(F)(F)F)C(F)(F)F (stereo not drawn),inactive,–
O=S1(=O)OC(c2cc(Br)c(O)c(Br)c2)(c2cc(Br)c(O)c(Br)c2)c2ccccc21,inactive,–
Brc1ccc(Br)cc1,inactive,–
C[N+](C)(C)Cc1ccccc1,inactive,–
O=C(N[C@H]1CN2CCC1CC2)c1ccc2c(c1)OCCO2,inactive,–
Nc1ncn[nH]1,inactive,–
COC(=O)Nc1cccc(OC(=O)Nc2cccc(C)c2)c1,inactive,–
Brc1ccc(Oc2c(Br)cc(Br)cc2Br)c(Br)c1,inactive,–
CCOP(=O)(OCC)SCCSCC,inactive,–
N#CS,inactive,–
O=c1oc2ccccc2c(O)c1C(CC(O)c1ccc(-c2ccc(Br)cc2)cc1)c1ccccc1 (stereo not drawn),inactive,40.6 µM (active)
Cc1ccc2nc3sc(=O)sc3nc2c1,inactive,–
Cc1cc(C(F)(C(F)(F)F)C(F)(F)F)ccc1NC(=O)c1cccc(I)c1C(=O)NC(C)(C)CS(C)(=O)=O,inactive,–
N#CCCC(Br)(C#N)CBr (stereo not drawn),inactive,–
COc1ccc(N)cc1,inactive,–

# Tested on: not listed separately
# Assay: ATG_E_Box_CIS: Attagene CIS-FACTORIAL HepG2 Assay for human Enhancer Box (E-box) (AID 2282936)
# Conditions: HepG2 E-box cis-reporter transcription, actives raise or lower the signal
# Procedure, shortened: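 Multiplexed CIS reporter system in transiently transfected HepG2 cells measures native transcription factor activity. Reporter RNA after 24 h exposure is profiled by RT-PCR-capillary electrophoresis.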
SMILES,outcome,AC50
C[C@]12CC[C@@H](O)C[C@@H]1CC[C@@H]1[C@@H]2CC[C@]2(C)C(=O)CC[C@@H]12,inactive,–
O=c1nc(O)n(Cl)c(=O)n1Cl,inactive,–
CN(C)[C@@H]1C(=O)C(C(N)=O)=C(O)[C@@]2(O)C(=O)C3=C(O)c4c(O)ccc(Cl)c4[C@@](C)(O)[C@H]3C[C@@H]12,inactive,–
N#CCC#N,inactive,–
CC(C)[C@H](C(=O)OC(C#N)c1cccc(Oc2ccccc2)c1)c1ccc(OC(F)F)cc1 (stereo partly drawn),inactive,–
BrCCCCBr,inactive,–
CCOP(=S)(OCC)SCSc1cc(Cl)ccc1Cl,inactive,–
COC(F)(C(F)(F)C(F)(F)F)C(F)(C(F)(F)F)C(F)(F)F (stereo not drawn),inactive,–
BrCc1ccc(Br)cc1,inactive,–
CN(N=O)c1ccc([N+](=O)[O-])cc1,inactive,–
O=S1(=O)OC(c2cc(Br)c(O)c(Br)c2)(c2cc(Br)c(O)c(Br)c2)c2ccccc21,inactive,–
CCOP(=S)(OCC)OP(=S)(OCC)OCC,inactive,–
O=C(N[C@H]1CN2CCC1CC2)c1ccc2c(c1)OCCO2,–,72.7 µM (active)
O=[N+]([O-])c1ccc(Nc2ccccc2)cc1,inactive,–
O=S(=O)(F)C(F)(F)C(F)(F)C(F)(F)C(F)(F)F,inactive,–
CCC[CH2][Sn]([CH2]CCC)([CH2]CCC)[CH2]CCC,–,14 µM (active)
CCOP(=S)(OCC)O/N=C(\C#N)c1ccccc1,inactive,–
Clc1cc(C(Cl)(Cl)Cl)cnc1Cl,–,4.54 µM (active)
COC(=O)Nc1cccc(OC(=O)Nc2cccc(C)c2)c1,inactive,–
Brc1ccc(Oc2c(Br)cc(Br)cc2Br)c(Br)c1,inactive,–
CCOP(=O)(OCC)SCCSCC,inactive,–
N#CS,inactive,–
Cc1cc(-c2cc(C)c(N)c(C)c2)cc(C)c1N,inactive,–
Cc1ccc2nc3sc(=O)sc3nc2c1,inactive,–
CC[N+](CC)(CC)CC,inactive,–
CC(C)(c1ccccc1)c1cc(-n2nc3ccccc3n2)c(O)c(C(C)(C)c2ccccc2)c1,inactive,–
Cc1cc(C(F)(C(F)(F)F)C(F)(F)F)ccc1NC(=O)c1cccc(I)c1C(=O)NC(C)(C)CS(C)(=O)=O,inactive,–
N#CCCC(Br)(C#N)CBr (stereo not drawn),–,62.4 µM (active)

# Tested on: not listed separately
# Assay: ATG_M_61_CIS: Attagene CIS-FACTORIAL HepG2 Assay for M61 Transcription Factor (Internal Marker) (AID 2282937)
# Conditions: HepG2 Attagene CIS-FACTORIAL M61 internal marker reporter; actives raise or lower the signal
# Procedure, shortened: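 Cells were transfected with reporter units under cis-regulatory promoters, treated with chemicals for 24 h, then lysed for RNA. Reporter transcripts were quantified by RT-PCR and capillary electrophoresis, and activity was fitted bidirectionally against DMSO.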
row,SMILES,outcome
1,C[C@]12CC[C@@H](O)C[C@@H]1CC[C@@H]1[C@@H]2CC[C@]2(C)C(=O)CC[C@@H]12,inactive
2,CNC(=O)CSP(=O)(OC)OC,inactive
3,O=c1nc(O)n(Cl)c(=O)n1Cl,inactive
4,CC(C)CC(C)(c1ccc(O)cc1)c1ccc(O)cc1,inactive
5,CN(C)[C@@H]1C(=O)C(C(N)=O)=C(O)[C@@]2(O)C(=O)C3=C(O)c4c(O)ccc(Cl)c4[C@@](C)(O)[C@H]3C[C@@H]12,inactive
6,N#Cc1ccc(Cl)cc1,inactive
7,N#CCC#N,inactive
8,CC(C)[C@H](C(=O)OC(C#N)c1cccc(Oc2ccccc2)c1)c1ccc(OC(F)F)cc1 (stereo partly drawn),inactive
9,c1ccc2c(c1)Oc1ccccc1O2,inactive
10,BrCCCCBr,inactive
11,CCOP(=S)(OCC)SCSc1cc(Cl)ccc1Cl,inactive
12,COC(F)(C(F)(F)C(F)(F)F)C(F)(C(F)(F)F)C(F)(F)F (stereo not drawn),inactive
13,BrCc1ccc(Br)cc1,inactive
14,CN(N=O)c1ccc([N+](=O)[O-])cc1,inactive
15,Fc1cccc(Cl)c1CCl,inactive
16,O=S1(=O)OC(c2cc(Br)c(O)c(Br)c2)(c2cc(Br)c(O)c(Br)c2)c2ccccc21,inactive
17,Brc1ccc(Br)cc1,inactive
18,C[N+](C)(C)Cc1ccccc1,inactive
19,CCOP(=S)(OCC)OP(=S)(OCC)OCC,inactive
20,O=C(N[C@H]1CN2CCC1CC2)c1ccc2c(c1)OCCO2,inactive

row,SMILES,outcome
1,CC1(C)COP(Oc2ccccc2)OC1,inactive
2,O=[N+]([O-])c1ccc(Nc2ccccc2)cc1,inactive
3,O=S(=O)(F)C(F)(F)C(F)(F)C(F)(F)C(F)(F)F,inactive
4,Nc1ncn[nH]1,inactive
5,CCC[CH2][Sn]([CH2]CCC)([CH2]CCC)[CH2]CCC,inactive
6,CCOP(=S)(OCC)O/N=C(\C#N)c1ccccc1,inactive
7,Clc1cc(C(Cl)(Cl)Cl)cnc1Cl,inactive
8,COC(=O)Nc1cccc(OC(=O)Nc2cccc(C)c2)c1,inactive
9,Brc1ccc(Oc2c(Br)cc(Br)cc2Br)c(Br)c1,inactive
10,CCOP(=O)(OCC)SCCSCC,inactive
11,N#CS,inactive
12,Cc1cc(-c2cc(C)c(N)c(C)c2)cc(C)c1N,inactive
13,O=c1oc2ccccc2c(O)c1C(CC(O)c1ccc(-c2ccc(Br)cc2)cc1)c1ccccc1 (stereo not drawn),inactive
14,Cc1ccc2nc3sc(=O)sc3nc2c1,inactive
15,CC[N+](CC)(CC)CC,inactive
16,CC(C)(c1ccccc1)c1cc(-n2nc3ccccc3n2)c(O)c(C(C)(C)c2ccccc2)c1,inactive
17,Cc1cc(C(F)(C(F)(F)F)C(F)(F)F)ccc1NC(=O)c1cccc(I)c1C(=O)NC(C)(C)CS(C)(=O)=O,inactive
18,N#CCCC(Br)(C#N)CBr (stereo not drawn),inactive
19,COc1ccc(N)cc1,inactive
